This is an account of results in PubChem BioAssay.

Structures are written as SMILES. Calls of active or inactive are those of the source.

The target of assay [1] is Albumin (Bos taurus) (UniProt P02769). Kind of assay: bovine serum albumin binders on microarray, profiling panel, artefact control for SMM control protein annotation, biochemical, small-molecule microarray, Alexa647 label, 635/667 nm fluorescence (AID 1118).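 Also: score merges 667 nm emission intensity and signal-to-noise per printed compound spot.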 The settings on record: BSA-A647 binding, fluorescence 635 nm, higher = more signal.
Chain of Albumin (Bos taurus) (P02769 whole entry, looked up): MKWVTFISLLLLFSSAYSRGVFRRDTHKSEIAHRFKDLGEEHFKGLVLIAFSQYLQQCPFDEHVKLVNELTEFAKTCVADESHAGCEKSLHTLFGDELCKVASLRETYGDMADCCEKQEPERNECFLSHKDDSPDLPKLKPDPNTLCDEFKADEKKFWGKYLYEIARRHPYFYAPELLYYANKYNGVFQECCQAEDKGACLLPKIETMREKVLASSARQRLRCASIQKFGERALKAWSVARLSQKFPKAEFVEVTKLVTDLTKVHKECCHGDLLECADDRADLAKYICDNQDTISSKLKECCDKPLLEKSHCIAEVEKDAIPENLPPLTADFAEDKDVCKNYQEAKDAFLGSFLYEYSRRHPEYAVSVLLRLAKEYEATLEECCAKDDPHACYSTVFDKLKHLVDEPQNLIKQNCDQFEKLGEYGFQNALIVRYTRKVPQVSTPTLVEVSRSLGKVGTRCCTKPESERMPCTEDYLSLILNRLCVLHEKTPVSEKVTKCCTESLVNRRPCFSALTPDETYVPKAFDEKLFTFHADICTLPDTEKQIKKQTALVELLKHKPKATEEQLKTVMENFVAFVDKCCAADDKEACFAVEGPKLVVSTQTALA
A short description of assay [2]: small-molecule microarray binders of probe aXIP, primary screen, biochemical, NeuroSMM set, 635/667 nm fluorescence (AID 1119).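 Also: probe is the protein aXip251-270 applied at 1 µg/mL to compound-printed slides; binding of probe to printed compounds measured as 667 nm fluorescence plus signal to noise.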 The settings on record: higher = more signal, called active from +8 up or from −8 down.
Assay [3] is described as follows: small-molecule binders of probe aNOTCH3, primary screen, biochemical, small-molecule microarray, 635/667 nm fluorescence (AID 1120).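 Also: probe is a biotin-tagged antibody raised against NOTCH3 rather than NOTCH3 protein; score merges spot fluorescence near 667 nm with spot signal to noise.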 As to conditions: higher = more signal.
Assay [4] is described as follows: small-molecule binders of probe aNOTCH2, primary screen, biochemical, small-molecule microarray, 635/667 nm fluorescence (AID 1121).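 Also: score merges feature fluorescence read at 667 nm with its signal to noise.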 The settings on record: higher = more signal.
Assay [5] addresses Carbonic anhydrase 2 (Homo sapiens) (UniProt P00918). Kind of assay: CAII small-molecule binders, profiling panel, biochemical, small-molecule microarray, Alexa647-labelled CAII (AID 1122). The settings on record: CAII-A647 binding fluorescence, higher = more signal.
The nature of assay [6]: COS7 lysate on small-molecule microarray, probe aHis, 635 nm (AID 1123).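 Also: z-score combines 667nm fluorescence intensity with signal-to-noise per printed compound spot.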 The settings on record: COS7 cell lysate, fluorescence, higher = more signal.
Assay [7] in a line: compound binding in COS7 lysate, probe aLAP1, primary screen, cell lysate, small-molecule microarray (AID 1124).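 Also: lysate comes from COS7 cells expressing LAP1 and is applied at 0.3 µg/mL; score merges spot fluorescence near 667 nm with signal-to-noise over triplicate slides.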 The settings on record: probe aLAP1, fluorescence, higher = more signal.
Assay [8] concerns Sam68 (KHDRBS1). Kind of assay: Sam68 small-molecule binders, primary screen, biochemical, small-molecule microarray, 635 nm fluorescence (AID 1125).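 Also: score merges 667 nm channel intensity with signal to noise over triplicate slides.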 As to conditions: small-molecule microarray binding, higher = more signal.
Assay [9] concerns Chordin-like protein 2 (CHRDL2). Nature of the assay: CHRDL2 small-molecule binders, primary screen, biochemical, small-molecule microarray, 635 nm fluorescence (AID 1126).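 Also: printed compound slides probed with Chrdl2 protein at 4 µg/mL for 1 h at 4 C; score merges 667 nm emission intensity with signal to noise over three replicate slides.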 The settings on record: small-molecule microarray binding, fluorescence 635 nm; higher = more signal.
Assay [10] has as its target Concanavalin-A (Canavalia ensiformis) (UniProt P02866). Nature of the assay: ConA small-molecule binders, primary screen, artefact control for SMM control protein annotation, biochemical, small-molecule microarray, Alexa647 label, 635 nm (AID 1127).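 Also: z combines 667 nm emission intensity with signal-to-noise across three replicate slides.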 As to conditions: ConA-A647 binding fluorescence, higher = more signal.
Assay [11] can be described thus: anti-His antibody binders, primary screen, artefact control for SMM control protein annotation, biochemical, small-molecule microarray, 635 nm fluorescence (AID 1128).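 Also: score merges feature fluorescence with signal-to-noise for each printed compound spot.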 The settings on record: anti-His Alexa647 antibody binding, higher = more signal.
The test system of assay [12] is Human papillomavirus type 1a E7 protein (residues 1-88). Nature of the assay: HPV1a E7 small-molecule binders, primary screen, biochemical, small-molecule microarray, residues 1-88, 635 nm (AID 1129). As to conditions: small-molecule microarray binding, fluorescence 635 nm; higher = more signal.
Assay [13] addresses Focal adhesion kinase 1 (Homo sapiens) (UniProt Q05397). Nature of the assay: small-molecule microarray binders of FAK, primary screen, biochemical, 635/667 nm fluorescence, BSA, DTT (AID 1130).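 Also: composite of spot emission at 667 nm and signal to noise over triplicate slides.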 As to conditions: PTK2 binding, 635 nm fluorescence, higher = more signal.
Assay [14] concerns Fibrinogen (Alexa647-labelled). Kind of assay: fibrinogen binders on compound microarrays, profiling panel, artefact control for SMM control-protein annotation, biochemical, small-molecule microarray, 635/667 nm fluorescence (AID 1131).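 Also: z-score merges 667 nm fluorescence with per-spot signal-to-noise over triplicate slides.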 As to conditions: fibrinogen-A647 binding fluorescence, higher = more signal.
Assay [15] concerns the target Follistatin (Homo sapiens) (UniProt P19883). Nature of the assay: follistatin binders on small-molecule microarrays, primary screen, biochemical, small-molecule microarray, 635/667 nm fluorescence (AID 1132). As to conditions: FST binding, 635 nm fluorescence, higher = more signal.
Assay [16] deals with Fibroblast growth factor 2 (Homo sapiens) (UniProt P09038). Nature of the assay: FGF2 binders on small-molecule microarrays, primary screen, biochemical, small-molecule microarray, 635/667 nm fluorescence (AID 1133). As to conditions: small-molecule microarray binding, FGF2, fluorescence 635/667; higher = more signal.
Chain of Fibroblast growth factor 2 (Homo sapiens) (P09038 whole entry, looked up): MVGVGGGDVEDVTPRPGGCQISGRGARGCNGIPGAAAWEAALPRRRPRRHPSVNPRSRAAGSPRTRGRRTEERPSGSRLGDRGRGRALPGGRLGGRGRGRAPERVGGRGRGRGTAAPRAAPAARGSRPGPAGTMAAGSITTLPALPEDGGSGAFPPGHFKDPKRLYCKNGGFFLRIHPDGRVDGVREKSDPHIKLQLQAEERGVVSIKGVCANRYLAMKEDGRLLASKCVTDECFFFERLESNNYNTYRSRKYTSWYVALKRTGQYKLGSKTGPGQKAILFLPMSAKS
The nature of assay [17]: mitochondrial membrane potential change in A549 cells, profiling panel, cell-based, JC-1 fluorescence, basal, 24 h, 100 nL (AID 1138).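 Also: A549 lung adenocarcinoma cells under basal conditions with no added stimulus; test concentration not given here.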 As to conditions: higher = more signal.
Assay [18] relates to Lefty1. Kind of assay: Lefty1 binders on small-molecule microarrays, primary screen, biochemical, small-molecule microarray, 635/667 nm fluorescence (AID 1139). As to conditions: small-molecule microarray binding, fluorescence 635/667; higher = more signal.
Assay [19] concerns wheat germ agglutinin (Triticum aestivum), Alexa647-labelled. Kind of assay: wheat germ agglutinin binders on compound microarrays, profiling panel, artefact control for SMM control-protein annotation, biochemical, small-molecule microarray, 635/667 nm fluorescence (AID 1140).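 Also: score merges 667 nm feature emission with signal to noise over triplicate slides.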 As to conditions: WGA-A647 binding, 635 nm fluorescence, higher = more signal.
For assay [20], the target named is Luciferin 4-monooxygenase (Photinus pyralis) (UniProt P08659). Nature of the assay: firefly luciferase enzyme inhibitors, primary screen, biochemical, luminescence, purified enzyme, 2006 set (AID 1141).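 Also: cell-free assay with purified firefly luciferase at 100 ng per well in PBS; test concentration not given here.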 The settings on record: SteadyGlo luminescence, 30 min, higher = more signal, called active from +8 up or from −8 down.
Chain of Luciferin 4-monooxygenase (Photinus pyralis) (P08659 whole entry, looked up): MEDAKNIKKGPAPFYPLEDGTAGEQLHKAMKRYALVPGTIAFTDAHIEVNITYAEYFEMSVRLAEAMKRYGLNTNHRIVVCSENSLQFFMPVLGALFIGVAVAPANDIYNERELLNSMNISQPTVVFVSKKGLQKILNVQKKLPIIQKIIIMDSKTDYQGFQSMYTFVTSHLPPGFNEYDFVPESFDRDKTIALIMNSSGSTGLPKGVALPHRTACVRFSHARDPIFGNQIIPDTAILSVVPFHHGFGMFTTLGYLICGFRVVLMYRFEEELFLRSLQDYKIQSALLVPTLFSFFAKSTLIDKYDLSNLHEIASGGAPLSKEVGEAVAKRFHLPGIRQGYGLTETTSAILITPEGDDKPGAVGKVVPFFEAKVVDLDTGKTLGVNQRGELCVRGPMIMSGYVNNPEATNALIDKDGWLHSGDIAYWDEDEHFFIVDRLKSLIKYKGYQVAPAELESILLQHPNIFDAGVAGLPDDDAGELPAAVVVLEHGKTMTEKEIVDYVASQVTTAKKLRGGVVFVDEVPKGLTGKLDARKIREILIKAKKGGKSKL

Chain of Follistatin (Homo sapiens) (P19883 whole entry, looked up): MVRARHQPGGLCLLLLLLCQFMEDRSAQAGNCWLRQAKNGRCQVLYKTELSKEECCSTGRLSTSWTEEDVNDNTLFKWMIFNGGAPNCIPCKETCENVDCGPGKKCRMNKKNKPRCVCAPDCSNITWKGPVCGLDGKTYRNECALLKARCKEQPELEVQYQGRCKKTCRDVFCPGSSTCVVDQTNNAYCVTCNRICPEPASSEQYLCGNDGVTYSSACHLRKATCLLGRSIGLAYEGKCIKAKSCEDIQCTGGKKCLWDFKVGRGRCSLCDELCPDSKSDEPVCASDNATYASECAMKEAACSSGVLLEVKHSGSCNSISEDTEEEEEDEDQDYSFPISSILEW
Chain of Focal adhesion kinase 1 (Homo sapiens) (Q05397 whole entry, looked up): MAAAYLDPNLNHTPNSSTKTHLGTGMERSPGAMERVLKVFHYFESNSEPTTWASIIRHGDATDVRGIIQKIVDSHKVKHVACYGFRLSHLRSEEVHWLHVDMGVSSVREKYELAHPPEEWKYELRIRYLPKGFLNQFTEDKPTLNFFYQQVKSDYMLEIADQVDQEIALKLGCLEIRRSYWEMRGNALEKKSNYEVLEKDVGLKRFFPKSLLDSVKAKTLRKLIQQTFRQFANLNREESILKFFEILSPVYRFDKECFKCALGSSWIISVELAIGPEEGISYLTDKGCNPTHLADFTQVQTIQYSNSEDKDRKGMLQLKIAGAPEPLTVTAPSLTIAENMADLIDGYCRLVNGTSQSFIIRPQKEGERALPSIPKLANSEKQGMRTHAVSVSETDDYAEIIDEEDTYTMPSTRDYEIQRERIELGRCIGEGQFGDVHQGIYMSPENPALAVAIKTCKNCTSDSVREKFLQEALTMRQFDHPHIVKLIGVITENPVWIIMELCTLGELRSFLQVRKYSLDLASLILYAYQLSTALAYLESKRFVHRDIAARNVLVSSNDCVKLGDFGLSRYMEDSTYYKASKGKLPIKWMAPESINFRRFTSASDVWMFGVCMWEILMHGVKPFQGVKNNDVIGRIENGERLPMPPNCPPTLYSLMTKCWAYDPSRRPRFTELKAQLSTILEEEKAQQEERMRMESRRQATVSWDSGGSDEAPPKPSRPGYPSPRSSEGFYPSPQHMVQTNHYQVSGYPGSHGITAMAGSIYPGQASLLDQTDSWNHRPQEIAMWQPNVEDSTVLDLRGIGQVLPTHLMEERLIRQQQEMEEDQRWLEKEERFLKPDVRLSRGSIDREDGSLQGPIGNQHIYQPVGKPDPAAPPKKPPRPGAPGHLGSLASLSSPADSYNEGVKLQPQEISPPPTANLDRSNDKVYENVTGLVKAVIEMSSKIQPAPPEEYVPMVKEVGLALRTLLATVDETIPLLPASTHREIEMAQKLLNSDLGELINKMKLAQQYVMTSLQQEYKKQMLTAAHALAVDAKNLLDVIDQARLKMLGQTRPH
Chain of Concanavalin-A (Canavalia ensiformis) (P02866 whole entry, looked up): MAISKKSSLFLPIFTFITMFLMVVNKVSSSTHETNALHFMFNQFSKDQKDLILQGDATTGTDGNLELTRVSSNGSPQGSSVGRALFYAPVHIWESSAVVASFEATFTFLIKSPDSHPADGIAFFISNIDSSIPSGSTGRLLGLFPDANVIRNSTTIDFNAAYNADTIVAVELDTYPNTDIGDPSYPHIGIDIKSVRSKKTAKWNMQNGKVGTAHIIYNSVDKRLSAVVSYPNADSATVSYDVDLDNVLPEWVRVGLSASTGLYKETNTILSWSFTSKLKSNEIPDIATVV

For the molecule `COC(=O)[C@@H]1CC[C@H](C)[C@@H](c2ccc(C)cc2)N1C(=O)c1ccc(C=NOC[C@H]2O[C@H](c3ccccc3)C=C[C@@H]2Oc2ccc(OC)cc2)cc1`, the composite z-score in [1] is 0.312; in assay [3], 0.0257; in assay [4], -0.161; in [5] it was -0.145; in [6], -0.336; in [7], -0.192. For the same molecule, the composite z-score in [8] is 0.233; in assay [9], 0.692; in assay [10], 0.45; in [11] it was -0.585; in assay [12] it was -0.274; in [13] it was -0.0204. Besides, the composite z-score in [14] is -0.324; in assay [15], 0.222; in [16], 0.174; in assay [18], 0.244; in assay [19], 0.172. For the same molecule, in [2], the composite Z-score is -0.496 (inactive). Further, the z-score in assay [17] is -0.351; in [20] it was 1.18 (inactive).

In the case of `COC(=O)[C@@H]1CC[C@H](C)[C@@H](c2ccc(Br)cc2)N1C[C@H](O)CN=[N+]=[N-]`, the composite z-score was 0.0539 in assay [1]; -0.0219 in [3]; -0.12 in [4]; -0.109 in assay [5]; 0.653 in assay [6]; 0.475 in assay [7]. The composite z-score was -0.0747 in assay [8]; 0.101 in [9]; -0.35 in [10]; 0.383 in [11]; -0.459 in assay [12]; 0.709 in assay [13]. In addition, the composite z-score in [14] was 0.118; in assay [15] it was -0.117; in assay [16], 0.0395; in assay [18] it was 0.17; in assay [19], 0.162. Moreover, the composite Z-score in [2] is 0.486 (inactive). In addition, the z-score is -0.821 in [17] and -0.169 (inactive) in assay [20].

Turning to `CC(CCC(=O)OC[C@H]1O[C@H](C#Cc2ccccc2)C=C[C@@H]1Oc1ccc(C)cc1)=NOC(C)CN1CCCCc2nc(C)c(C)cc21` (stereo not given in full), the composite z-score in assay [1] is 0.473; in assay [3], -0.0377; in assay [4], 0.161; in [5], 0.346; in assay [6] it was 0.938; in assay [7], 0.214. Moreover, the composite z-score in assay [8] is 0.313; in [9] it was -0.168; in [10] it was -0.207; in assay [11], -0.578; in [12], 0.203; in assay [13], 0.603. Also, the composite z-score in assay [14] is -0.626; in [15], -0.463; in assay [16], -0.426; in [18], -0.034; in assay [19], 0.222. For the same molecule, the composite Z-score in assay [2] was 1.48 (inactive). The z-score was 0.856 in assay [17] and 1.08 (inactive) in assay [20].

With `C[C@]12CCC3c4ccc(OCC5CO5)cc4CCC3C1CC[C@@H]2O` (stereo not given in full), the composite z-score in assay [1] is 0.754; in assay [3], -0.0932; in assay [4] it was 0.0365; in [5] it was 0.646; in assay [6], 0.528; in [7] it was 0.414. Further, the composite z-score worked out at 0.759 in assay [8]; 0.118 in [9]; 0.961 in assay [10]; 1.19 in [11]; 1.14 in assay [12]; 0.492 in assay [13]. Moreover, the composite z-score in [14] is 1; in assay [15], 0.137; in assay [16], -0.2; in assay [18] it was -0.005; in assay [19], 1.05. Further, the composite Z-score in assay [2] was 0.257 (inactive). Further, the results for the z-score in assay [17] and in [20] were 4.51 and -0.466 (inactive), respectively.

Consider `CC(C)(C)N1C(=O)[C@H]2[C@H]3[C@H](O)[C@H](O)CC(=NOC[C@@H](O)COCc4ccco4)[C@@H]3CC[C@H]2C1=O`, for which the composite z-score in assay [1] was 0.617; in [3], -0.0311; in assay [4], -0.0984; in assay [5], -0.129; in assay [6], 0.0171; in assay [7] it was 0.227. Further, the composite z-score is -0.254 in assay [8]; 0.107 in assay [9]; 0.506 in [10]; -0.329 in assay [11]; -0.451 in assay [12]; -0.0584 in assay [13]. The composite z-score was 0.961 in [14]; -0.396 in [15]; -0.0677 in assay [16]; -0.211 in [18]; 0.915 in [19]. In addition, the composite Z-score in assay [2] is 0.103 (inactive). Moreover, the results for the z-score in [17] and in assay [20] were -0.521 and -0.124 (inactive), respectively.
